# 697 NFkB inh: inhibitors of PMA/ionomycin-induced NF-kB reporter, 697 cells, primary screen, B-cell NF-kB inhibitor project, cell-based, luminescence, uHTS. 697 B-cell NF-kB luciferase reporter, 16 h. inhibition, % at 4 µM. 330,000 tested, 0.33% active. AID 435022, 2010; in the data active = inhibition above about 35%
# Mdm2 MdmX PPI: inhibitors of human Mdm2-MdmX association, primary screen, cell-based, luminescence, split luciferase, SaOS-2, uHTS. inhibition, % at 8 µM. Protein Mdm4 (Homo sapiens) + E3 ubiquitin-protein ligase Mdm2 (Homo sapiens), …. SaOS-2 split-luciferase Mdm2/MdmX complementation. 330,000 tested, 3% active;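 active = inhibition of at least 50% at 8 µM in the primary screen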
# Target sequence (O15151 whole entry, looked up): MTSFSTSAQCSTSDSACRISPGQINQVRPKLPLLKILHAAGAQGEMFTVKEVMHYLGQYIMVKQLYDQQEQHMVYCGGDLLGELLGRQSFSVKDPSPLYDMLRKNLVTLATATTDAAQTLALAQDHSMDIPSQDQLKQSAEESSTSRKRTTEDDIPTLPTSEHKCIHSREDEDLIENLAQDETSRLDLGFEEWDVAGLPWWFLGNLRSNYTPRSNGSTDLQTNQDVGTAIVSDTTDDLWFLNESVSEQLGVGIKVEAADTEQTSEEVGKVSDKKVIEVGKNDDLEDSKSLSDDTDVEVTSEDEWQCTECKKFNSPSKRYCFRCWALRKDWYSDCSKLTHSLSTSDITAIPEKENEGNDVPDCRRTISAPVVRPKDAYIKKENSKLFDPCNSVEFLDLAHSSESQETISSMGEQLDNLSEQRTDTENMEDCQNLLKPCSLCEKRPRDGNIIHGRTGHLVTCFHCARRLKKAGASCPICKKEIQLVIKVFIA
# Target sequence (Q00987 whole entry, looked up): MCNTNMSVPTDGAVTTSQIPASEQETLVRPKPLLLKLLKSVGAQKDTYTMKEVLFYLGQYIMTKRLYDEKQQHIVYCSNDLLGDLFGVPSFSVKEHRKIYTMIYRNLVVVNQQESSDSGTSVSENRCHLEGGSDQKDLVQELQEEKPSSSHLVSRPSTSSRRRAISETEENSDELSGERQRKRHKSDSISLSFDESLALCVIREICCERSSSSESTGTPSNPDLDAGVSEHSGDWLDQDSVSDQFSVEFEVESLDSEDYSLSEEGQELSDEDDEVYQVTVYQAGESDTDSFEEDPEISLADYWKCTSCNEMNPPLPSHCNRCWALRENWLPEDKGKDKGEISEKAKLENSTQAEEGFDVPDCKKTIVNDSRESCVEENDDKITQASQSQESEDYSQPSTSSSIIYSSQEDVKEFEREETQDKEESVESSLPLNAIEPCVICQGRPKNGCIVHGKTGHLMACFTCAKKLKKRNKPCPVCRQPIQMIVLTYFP
# aSyn 5UTR inh: MLPCN primary screen, SNCA 5' untranslated region | alpha-synuclein 5'UTR reporter, inhibitor activity | AID 1813, 2009 | 300,000 tested, 0.82% active | inhibition, % (tested at 7.5 µM); in the data active = inhibition above about 60%;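 note: H4 neuroglioblastoma cells stably carrying SNCA 5'UTR luciferase fusion; 0% = DMSO wells and 100% = positive control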
# Jurkat NFkB inh: inhibitors of induced NF-kB luciferase reporter, primary screen, TCR NF-kB activation inhibitor project, cell-based, luminescence, uHTS; Jurkat, PMA/ionomycin-induced NF-kB luciferase reporter; inhibition, % at 4 µM; 330,000 tested, 0.53% active; in the data active = inhibition above about 50%
# CSC inhib: cancer stem cell viability inhibitors, primary screen, luminescence; cancer stem cell-like cells viability; inhibition, % at 7.5 µM; 300,000 tested, 1.1% active; AID 2717, 2010; in the data active = inhibition above about 75%; tested in HMLE shEcad cells
# Gli-Sufu block: Gli-Sufu pathway antagonists, primary screen, luciferase luminescence, Sufu-KO-LIGHT cells, uHTS; Sufu-KO-LIGHT fibroblasts, Gli luciferase reporter luminescence; inhibition, % at 5 µM; 340,000 tested, 0.74% active;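 active = inhibition above about 55%, limit read from the data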;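 note: 0% = DMSO-treated cells and 100% = wells with medium but no cells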
# Mdm2 MdmX conf: Mdm2-MdmX complex disruptors, retested hits, confirmation, luminescence, single concentration; shares compounds with Mdm2 MdmX PPI; inhibition, % at 8 µM; 10,000 tested, 55% active; Mdm2-MdmX binding, luminescent assay; in the data active = inhibition above about 40%
# FLuc counter: full-length luciferase signal inhibition, confirmation, counter-screen for Mdm2/MdmX interaction inhibitor project, cell-based, single concentration, SaOS-2; shares compounds with Mdm2 MdmX PPI; SaOS-2 full-length luciferase counterscreen, luminescence; inhibition, % at 8 µM; 6,200 tested, 77% active;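 active = mean inhibition at 8 µM reaching about 37%, which flags the compound as non-specific, limit read from the data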;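 note: p53-null SaOS-2 cells with luciferase driven by a doxycycline-inducible promoter; compound on cells about two nights before reading with doxycycline added after day one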
# Starred values were filed as active, the others as inactive; ? = inconclusive; . = no result shown. Most compounds without a hit are left out; they make up all but 4.5% or so of the library.
SMILES,697 NFkB inh,Mdm2 MdmX PPI,aSyn 5UTR inh,Jurkat NFkB inh,CSC inhib,Gli-Sufu block,Mdm2 MdmX conf,others
O=C(c1ccc(Br)c([N+](=O)[O-])c1)N1CCN(Cc2ccccc2)CC1,-2.2,28.1,-1.7,3.3,-9.2,-17.6,.,
CCn1c2ccccc2c2cc(NC(=O)c3coc(=O)c(Br)c3)ccc21,-43.3,74.3*,-26.2,16.8,66.4,.,31.9,FLuc counter=38.2*
CC(C)c1cccc(C(C)C)c1NC(=O)c1ccc(OCC(=O)NCc2ccccc2)cc1,20.1,75.5*,-11.5,0.3,-6.7,.,59.9*,FLuc counter=56.5*
CCN(CC)CCCNC(=O)C1CCN(c2ncnc3c2sc2cccc(F)c23)CC1,-3.2,21.3,-18.3,-20.9,5.0,9.4,.,
COc1ccc(/C(C)=N/NC(=O)c2nnn(-c3nonc3N)c2CN(C)c2ccccc2)cc1,-26.6,50.1*,0.9,8.3,-3.9,-8.9,1.9,
Cc1ccc(-n2c(N)c(C(=O)Nc3c(C)n(C)n(-c4ccccc4)c3=O)c3nc4ccccc4nc32)cc1C,2.7,50.8*,74.0*,16.0,3.7,.,27.6,
COC(=O)C1C(=O)c2c([nH]c(C(=O)OCCOC(C)C)c2C)CC1C (centres undefined),-27.0,5.5,-59.1,-19.9,-7.2,-16.9,.,
CCOC(=O)Cn1c2ccc(OC)cc2c2nc3ccccc3nc21,-27.3,70.4*,20.0,-5.0,6.7,7.2,25.4,
COc1ccc(-c2csc(/C(C#N)=C\c3ccc(OC)c([N+](=O)[O-])c3)n2)cc1,11.0,53.7*,19.0,-15.2,0.9,19.3,15.9,
CN(C(=O)c1ccc(S(=O)(=O)c2cccc(Cl)c2)c([N+](=O)[O-])c1)C1CCCCC1,-24.8,72.5*,-86.4,12.6,47.2,.,60.0*,FLuc counter=28.9
Cc1ccc(-c2nnn(CC(=O)N(CC(=O)NC3CCCC3)c3ccc(F)c(Cl)c3)n2)o1,10.1,59.6*,-15.1,3.4,.,0.4,15.0,
CC(=O)C1=C(C)N(c2ccccc2)C(=O)C1(NS(=O)(=O)c1ccc(N)cc1)C(F)(F)F (centres undefined),10.5,0.7,20.0,5.9,3.8,-5.6,.,
COc1ccc(-c2oc3c(OC)c(OC)c(OC)c(O)c3c(=O)c2OC)cc1OC,11.5,78.7*,16.7,1.5,-8.8,17.9,87.2*,FLuc counter=47.5*
CCOc1ccc(C(=O)Nc2cc(-c3nc4ccccc4[nH]3)ccc2Cl)cc1[N+](=O)[O-],-32.0,92.5*,35.7,-4.0,?,13.9,23.4,
OCCNc1nc2ccccc2nc1NCCO,-2.4,1.7,-33.9,-10.0,-7.0,0.8,.,
Cc1ccc(NC(=O)CN(C)C(=O)COC(=O)c2nc3nccc(C)n3n2)cc1,10.7,-3.5,.,-1.8,-15.7,8.7,.,
CCC(C)Sc1ccc([C@H]2N[C@@](CC(C)C)(C(=O)OC)[C@H]3C(=O)N(C)C(=O)[C@@H]23)cc1 (some centres undefined),-3.6,14.9,16.0,16.2,30.5,-4.1,.,
NC(=S)N/N=C/c1ccccc1,-9.9,-19.6,17.7,-6.2,0.2,9.0,.,
CCN(Cc1cnn(C)c1)C(=O)c1cc(COc2ccc(F)cc2F)on1,8.1,17.2,-45.7,-6.3,7.5,-9.0,.,

# Screening data deposited in PubChem by several laboratories.
